TDP1 cell noCPT – qHTS for Inhibitors of human tyrosyl-DNA phosphodiesterase 1 (TDP1): qHTS in cells in absence of CPT | DT40 Tdp1-/- hTDP1 cells, no CPT, ATP luminescence, 48 h | Potency, µM (titrated, usually from 46.2 µM), hits mostly inhibitors | hit rate 15% among 420,000 | AID 686978, 2013; also: nearly all actives have a fitted effect of over 55% in size
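No-CPT arm: Tdp1-/-;hTDP1 DT40 cells (400/well) plus compounds, incubated ≥48 hr at 37 °C. Readout CellTiter-Glo luminescence.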
KB-V1 MDR tox – KB-V1 MDR subline cytotoxicity. KB-V1 MDR cells viability, CellTiter-Glo, 72 h. Potency, µM (titrated, usually from 46.1 µM), hits mostly cytotoxic. hit rate 3.4% among 400,000; also: nearly all actives have a fitted effect of over 60% in size
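Following 72 h at 37 degrees C with compound, KB-V1 cell viability was read by CellTiter-Glo luminescence, medium being phenol-red-free DMEM plus 10% FBS; concentration-response parameters came from normalized, curve-fitted qHTS data.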
HT1080-NT tox – kills 2HG-producing HT-1080-NT fibrosarcoma cells; HT-1080-NT fibrosarcoma viability, CellTiter-Glo ATP luminescence, 48 h; Potency, µM (highest dose often 46.1 µM), most hits filed as cytotoxic; hit rate 1.6% among 360,000; AID 686970;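 also: NT is the 2HG producing partner of a matched IDH1 knockdown line; nearly all actives have a fitted effect of over 55% in size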
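Viability of the 2HG-overproducing fibrosarcoma line after 48 hours of compound exposure at 37 degrees C was determined by luminescence with CellTiter-Glo, and concentration-effect curves were then fitted and categorized.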
KB-3-1 cytotox – kills parental KB-3-1 adenocarcinoma cells. KB-3-1 viability, CellTiter-Glo ATP luminescence, 72 h. Potency, µM (highest dose often 46.1 µM), usual class: cytotoxic. AID 1347075. hit rate 1.4% among 400,000; also: nearly all actives have a fitted effect of over 60% in size
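KB-3-1 cells, DMEM (no phenol red) + 10% FBS; compound by pin transfer, 72 h, 37 °C. Readout: CellTiter-Glo luminescence after 10 min. Data normalized, curve-fitted.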
DT40 TDP1 CPT – DT40-hTDP1 cell growth loss with CPT; hit rate 12% among 420,000; chicken DT40 Tdp1-/-;hTDP1 cells + 20 nM CPT, ATP luminescence, 48 h; Potency, µM (top dose mostly 46.2 µM), hits mostly inhibitors; also: nearly all actives have a fitted effect of over 55% in size
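Chicken DT40 Tdp1-/- cells stably complemented with human TDP1 were seeded at 400 cells/well in medium containing 20 nM camptothecin, exposed to pin-transferred compounds, and grown at 37 °C for at least 48 hr. Viability was read as ATP luminescence.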
HT1080 IDH1KD tx – HT-1080 IDH1 knockdown cell toxicity (counter line). HT-1080 IDH1 knockdown viability, ATP luminescence, 48 h. Potency, µM (doses to about 46.1 µM), usual class: cytotoxic. hit rate 2% among 360,000
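Luminescent ATP read-out (CellTiter-Glo, 10 min at room temperature) after 48 h compound exposure at 37 °C gave viability of IDH1-knockdown HT-1080 cells. Activity was normalised to DMSO and cell-free wells, then fitted as concentration-response curves.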
Of the large screens only hits and unclear results are named; the others gave an inactive call. An excerpt weighted towards active compounds, which were near 19% of everything screened. Calls follow the shape of the dose curve; as a rule, active = well fitted curve in the direction sought with a large enough effect; inconclusive = small, poorly fitted or top-dose-only effect, or another doubt; inactive = no such curve, though single readings can be large; an effect the other way counts as inactive or inconclusive.

COc1cc(C(=O)NCC(c2ccc3c(c2)OCO3)N2CCOCC2)cc(OC)c1OC (configuration not stated)	TDP1 cell noCPT inconclusive, DT40 TDP1 CPT 12µM (no result: KB-V1 MDR tox, HT1080-NT tox, KB-3-1 cytotox, HT1080 IDH1KD tx)
Cc1cccc(C)c1NC(=O)C(c1ccccc1OC(F)(F)F)N1CCN(C/C=C/c2ccccc2)CC1 (configuration not stated)	TDP1 cell noCPT 15µM, HT1080-NT tox inconclusive, DT40 TDP1 CPT 16µM, HT1080 IDH1KD tx inconclusive
COc1ccc(OCC(=O)OCC(=O)NCC2CCCCC2)cc1	none
Cc1ccc(-c2cc(C(=O)Nc3ccc(S(=O)(=O)N4CC(C)OC(C)C4)cc3)[nH]n2)c(O)c1 (configuration not stated)	TDP1 cell noCPT inconclusive, HT1080-NT tox inconclusive, DT40 TDP1 CPT 16µM
Cc1cc(Cl)ccc1OCC(=O)N/N=C/c1ccncc1	TDP1 cell noCPT inconclusive
CC(C)OCCCN(Cc1ccco1)C(=O)c1cc2c(s1)-c1ccccc1OC2	KB-V1 MDR tox 9.2µM, KB-3-1 cytotox 16µM (no result: TDP1 cell noCPT, HT1080-NT tox, DT40 TDP1 CPT, HT1080 IDH1KD tx)
CN(C)c1cccc(-c2ncc(F)c(N3CCC(C(N)=O)CC3)n2)c1	KB-3-1 cytotox inconclusive (no result: TDP1 cell noCPT, HT1080-NT tox, DT40 TDP1 CPT, HT1080 IDH1KD tx)
COc1cc(Cl)ccc1OCc1cc(C(=O)NCc2cc(C(C)C)no2)no1	none (no result: KB-V1 MDR tox, KB-3-1 cytotox)
COc1ccccc1CNC(=O)c1ccc(-c2ccccc2Cl)o1	TDP1 cell noCPT inconclusive, DT40 TDP1 CPT inconclusive
Cc1ccc(NC(=O)C2CC(=O)N(Cc3ccccc3)C2)nc1 (configuration not stated)	none
Cc1cc(=O)oc2cc(OCC(=O)OCC(=O)NCCc3ccccc3)ccc12	none
CC(C)n1c(O)c(N=Nc2ccc(Cl)c(C(=O)O)c2)c2ccccc21	none
N=c1oc2ccccc2cc1-c1nc2ccccc2c(=O)[nH]1	none
CCCCCCSc1cccc(-c2nc3ccccn3c2NCc2ccccc2)c1	TDP1 cell noCPT 16µM, KB-V1 MDR tox inconclusive, KB-3-1 cytotox inconclusive, DT40 TDP1 CPT 16µM
CC(=O)Nc1ccc(S(=O)(=O)N(C)CC(=O)OCC(=O)N(C)C2CCS(=O)(=O)C2)cc1 (configuration not stated)	none
COc1ccc(NS(=O)(=O)c2ccc3c(c2)CCN3C(=O)C2CC2)cc1OC	TDP1 cell noCPT 5.2µM, DT40 TDP1 CPT 8.2µM (no result: KB-V1 MDR tox, HT1080-NT tox, KB-3-1 cytotox, HT1080 IDH1KD tx)
CN(C)c1ccc(-c2csc(C(O)c3ccc(F)cc3)n2)cc1 (configuration not stated)	TDP1 cell noCPT inconclusive, DT40 TDP1 CPT inconclusive
Cc1c([N+](=O)[O-])cc(N2C(=O)C=CC2=O)cc1[N+](=O)[O-]	TDP1 cell noCPT 1.6µM, DT40 TDP1 CPT 0.73µM
Cc1nnc2sc(-c3ccncc3)nn12	none
CC(C)c1ccc(NC(=O)c2cc3c(=O)[nH]c4ccccc4c3n2C)cc1	TDP1 cell noCPT 15µM, KB-V1 MDR tox inconclusive, DT40 TDP1 CPT 6.5µM (no result: HT1080-NT tox, HT1080 IDH1KD tx)
CCN(C(=O)Cn1cc(S(=O)(=O)Cc2ccccc2Cl)c2ccccc21)c1ccccc1	TDP1 cell noCPT 23.1µM, KB-V1 MDR tox inconclusive, DT40 TDP1 CPT 16.4µM (no result: HT1080-NT tox, HT1080 IDH1KD tx)
CCN(CC)CCNC(Cc1ccccc1)c1cccc(OC)c1 (configuration not stated)	TDP1 cell noCPT inconclusive, KB-V1 MDR tox 23µM, DT40 TDP1 CPT inconclusive
Cc1ccc(NC(=O)c2ccc([N+](=O)[O-])o2)cc1S(=O)(=O)N1CCOCC1	TDP1 cell noCPT 4.61µM, KB-V1 MDR tox inconclusive, HT1080-NT tox inconclusive, KB-3-1 cytotox inconclusive, DT40 TDP1 CPT 5.17µM, HT1080 IDH1KD tx 6.51µM
Clc1cc(Sc2ccc(Br)cc2)nnc1-c1ccccc1	TDP1 cell noCPT 29µM, DT40 TDP1 CPT inconclusive
CCn1cnnc1SCC(=O)c1c(N)n(C2CC2)c(=O)[nH]c1=O	none
COc1ccccc1Cn1c(=O)c2ccccc2n2c(Sc3ncnc4sccc34)nnc12	TDP1 cell noCPT 21µM, KB-V1 MDR tox inconclusive, HT1080-NT tox inconclusive, KB-3-1 cytotox inconclusive, DT40 TDP1 CPT 21µM, HT1080 IDH1KD tx inconclusive
Cc1c(C(=O)NCC(c2ccc(Cl)cc2)N2CCOCC2)oc2ccccc12 (configuration not stated)	TDP1 cell noCPT 23µM, DT40 TDP1 CPT 16µM (no result: HT1080-NT tox, HT1080 IDH1KD tx)
Cc1ccc(S(=O)(=O)NC(N)=NCCc2ccc(Cl)cc2)cc1	TDP1 cell noCPT inconclusive, KB-V1 MDR tox 16.4µM, DT40 TDP1 CPT inconclusive
O=C(COC(=O)c1ccc(N2CCCC2=O)cc1)c1ccccc1	none
CC(C)(C)c1ccc(S(=O)(=O)NC(=O)C2(C)CCN2C(=O)Cc2ccc(-c3ccccc3)cc2)cc1 (configuration not stated)	HT1080-NT tox inconclusive, HT1080 IDH1KD tx inconclusive
CC(=O)N1CCc2cc(S(=O)(=O)Nc3ccc(C)cc3C)ccc21	DT40 TDP1 CPT inconclusive
C=C1NN(Cc2ccccc2)C(=O)N1c1ccc(OCc2ccccc2)cc1	TDP1 cell noCPT 11µM, DT40 TDP1 CPT 11µM (no result: HT1080-NT tox, HT1080 IDH1KD tx)
CCOc1ccc(CCNC(=O)CSC(=S)N2CCCC2)cc1OCC	TDP1 cell noCPT inconclusive, DT40 TDP1 CPT 21µM
Cc1c(C2CC(=O)N(c3ccccc3)C2=O)[nH]n(-c2ccccc2)c1=O (configuration not stated)	TDP1 cell noCPT inconclusive, DT40 TDP1 CPT 16µM
O=C1C(c2ccccc2)=[N+]([O-])c2ccccc21	TDP1 cell noCPT 4.11µM, KB-V1 MDR tox inconclusive, HT1080-NT tox inconclusive, KB-3-1 cytotox inconclusive, DT40 TDP1 CPT 5.17µM, HT1080 IDH1KD tx inconclusive
CN1CCN(CCNC(=O)Cn2c(=O)c3cccn3c3ccc(F)cc32)CC1	none
COc1ccc(C(O)c2nc(-c3ccccc3)cs2)cc1 (configuration not stated)	TDP1 cell noCPT 10.3µM, DT40 TDP1 CPT 13µM
CCC(=O)NC(c1ccc(Cl)cc1Cl)c1ccc2cccnc2c1O (configuration not stated)	TDP1 cell noCPT 5.2µM, HT1080-NT tox 15µM, KB-3-1 cytotox inconclusive, DT40 TDP1 CPT 5.2µM, HT1080 IDH1KD tx inconclusive
Cc1cc(Br)cn2c(Cc3ccsc3)c(C(C)(C)C)nc12	TDP1 cell noCPT 26µM, DT40 TDP1 CPT inconclusive
O=C(O)Cn1c(SCCOc2ccc(Cl)cc2)nc2ccccc21	none
COC1(C(F)(F)F)NC(=O)N(c2ccc(F)cc2)C1=O (configuration not stated)	none (no result: HT1080-NT tox, HT1080 IDH1KD tx)

Bioassay records deposited in PubChem by National Center for Advancing Translational Sciences (NCATS).
